# How the values were obtained:
# Assay in all cases: phage ELISA signal ratio (GST-PRM binding over GST background); higher = stronger binding of peptide-phage to the PRM
# [1] = target: T1, SFN 1-236 14-3-3 (domain begin residue: 1, domain end residue: 236), P31947
# T1 chain: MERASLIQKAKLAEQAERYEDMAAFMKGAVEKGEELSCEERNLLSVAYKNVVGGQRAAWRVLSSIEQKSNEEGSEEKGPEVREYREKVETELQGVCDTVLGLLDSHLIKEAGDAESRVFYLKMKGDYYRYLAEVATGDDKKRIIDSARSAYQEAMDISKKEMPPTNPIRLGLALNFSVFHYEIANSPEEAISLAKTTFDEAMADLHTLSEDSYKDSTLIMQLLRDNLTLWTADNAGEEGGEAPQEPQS
# Outline: (§1)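 Each value is the phage ELISA signal on the glutathione S-transferase (GST)-domain fusion divided by the signal on GST alone. Human peptide recognition domains were expressed in 96-well plates, fused to the C-terminus of GST, and selected against an M13 phage library carrying randomized, cysteine-free, glycine-flanked hexadecapeptides on the gene-8 major coat protein. After five selection rounds, approximately 48 individual clones from rounds 4 and 5 were tested by phage ELISA, and positive clones were sequenced.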
# [2] = target: T2, SHC1 149-317 PID (domain begin residue: 149, domain end residue: 317), P29353
# T2 chain: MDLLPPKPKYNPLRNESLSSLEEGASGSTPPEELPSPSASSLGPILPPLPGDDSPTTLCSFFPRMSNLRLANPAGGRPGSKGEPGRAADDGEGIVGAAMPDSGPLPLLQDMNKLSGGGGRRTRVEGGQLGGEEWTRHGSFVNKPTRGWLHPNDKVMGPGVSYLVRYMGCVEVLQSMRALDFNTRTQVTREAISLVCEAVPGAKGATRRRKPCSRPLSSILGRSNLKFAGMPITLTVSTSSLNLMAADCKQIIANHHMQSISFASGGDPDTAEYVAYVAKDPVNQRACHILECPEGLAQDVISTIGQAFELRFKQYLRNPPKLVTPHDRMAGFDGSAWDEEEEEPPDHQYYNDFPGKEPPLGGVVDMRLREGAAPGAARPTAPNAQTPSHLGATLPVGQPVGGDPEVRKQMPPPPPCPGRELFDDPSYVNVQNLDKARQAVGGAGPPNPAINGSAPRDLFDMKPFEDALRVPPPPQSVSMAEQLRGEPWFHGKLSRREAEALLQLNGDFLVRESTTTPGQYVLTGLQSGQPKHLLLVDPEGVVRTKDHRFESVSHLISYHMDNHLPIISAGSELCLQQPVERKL
# Outline: as §1
# [3] = target: T3, SND1 650-910 TUDOR+SNase (domain begin residue: 650, domain end residue: 910), Q7KZF4
# T3 chain: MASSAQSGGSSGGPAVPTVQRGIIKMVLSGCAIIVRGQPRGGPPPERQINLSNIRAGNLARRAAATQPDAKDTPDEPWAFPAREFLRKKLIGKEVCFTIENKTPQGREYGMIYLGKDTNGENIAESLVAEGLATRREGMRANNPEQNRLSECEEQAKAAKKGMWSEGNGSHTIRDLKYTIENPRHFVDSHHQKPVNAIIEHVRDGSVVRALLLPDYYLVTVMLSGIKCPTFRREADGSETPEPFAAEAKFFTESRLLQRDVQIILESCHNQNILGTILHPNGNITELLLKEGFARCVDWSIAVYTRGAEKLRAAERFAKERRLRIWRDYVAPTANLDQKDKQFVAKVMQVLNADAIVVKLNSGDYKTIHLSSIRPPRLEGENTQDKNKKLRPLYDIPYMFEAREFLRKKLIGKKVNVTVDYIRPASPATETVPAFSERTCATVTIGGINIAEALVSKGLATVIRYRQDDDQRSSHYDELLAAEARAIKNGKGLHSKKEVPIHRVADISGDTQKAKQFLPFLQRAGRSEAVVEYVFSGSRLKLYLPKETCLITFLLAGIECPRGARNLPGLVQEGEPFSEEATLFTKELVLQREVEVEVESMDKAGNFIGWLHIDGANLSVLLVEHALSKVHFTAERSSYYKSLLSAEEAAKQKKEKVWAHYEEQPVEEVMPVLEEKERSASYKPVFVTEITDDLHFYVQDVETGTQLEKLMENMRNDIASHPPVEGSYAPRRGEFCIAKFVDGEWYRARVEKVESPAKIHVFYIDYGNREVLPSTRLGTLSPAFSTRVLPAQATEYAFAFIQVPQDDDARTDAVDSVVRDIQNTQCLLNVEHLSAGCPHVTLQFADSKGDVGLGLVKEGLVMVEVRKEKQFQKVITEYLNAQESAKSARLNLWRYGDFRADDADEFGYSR
# Outline: as §1
# [4] = target: T4, SPAG1 615-745 TPR_1 (domain begin residue: 615, domain end residue: 745), Q07617
# T4 chain: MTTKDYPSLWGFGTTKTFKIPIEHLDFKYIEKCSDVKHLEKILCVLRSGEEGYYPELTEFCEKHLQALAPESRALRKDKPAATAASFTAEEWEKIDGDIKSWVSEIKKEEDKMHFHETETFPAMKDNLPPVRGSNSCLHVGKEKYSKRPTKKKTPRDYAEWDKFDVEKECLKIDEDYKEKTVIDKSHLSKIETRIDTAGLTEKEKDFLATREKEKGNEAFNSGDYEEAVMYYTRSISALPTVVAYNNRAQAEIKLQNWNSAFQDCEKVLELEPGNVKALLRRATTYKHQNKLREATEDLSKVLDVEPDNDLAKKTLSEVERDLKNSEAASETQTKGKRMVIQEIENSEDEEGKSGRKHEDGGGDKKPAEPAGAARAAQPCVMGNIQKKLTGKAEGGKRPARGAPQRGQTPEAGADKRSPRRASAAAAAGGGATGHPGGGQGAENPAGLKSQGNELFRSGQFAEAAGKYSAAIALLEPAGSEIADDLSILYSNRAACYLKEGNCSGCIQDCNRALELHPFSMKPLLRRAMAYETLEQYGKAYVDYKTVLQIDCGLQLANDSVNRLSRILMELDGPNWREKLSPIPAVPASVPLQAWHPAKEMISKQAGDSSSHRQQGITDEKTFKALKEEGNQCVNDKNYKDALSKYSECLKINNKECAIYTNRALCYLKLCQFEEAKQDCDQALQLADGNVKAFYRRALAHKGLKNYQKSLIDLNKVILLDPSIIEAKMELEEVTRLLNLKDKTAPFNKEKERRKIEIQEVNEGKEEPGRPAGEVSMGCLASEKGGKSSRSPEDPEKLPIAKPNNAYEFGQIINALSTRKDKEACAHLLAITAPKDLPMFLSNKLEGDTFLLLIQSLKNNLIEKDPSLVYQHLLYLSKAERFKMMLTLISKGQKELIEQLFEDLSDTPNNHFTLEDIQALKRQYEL
# Outline: as §1
# [5] = target: T5, SPRED1 13-131 WH1 (domain begin residue: 13, domain end residue: 131), Q7Z699
# T5 chain: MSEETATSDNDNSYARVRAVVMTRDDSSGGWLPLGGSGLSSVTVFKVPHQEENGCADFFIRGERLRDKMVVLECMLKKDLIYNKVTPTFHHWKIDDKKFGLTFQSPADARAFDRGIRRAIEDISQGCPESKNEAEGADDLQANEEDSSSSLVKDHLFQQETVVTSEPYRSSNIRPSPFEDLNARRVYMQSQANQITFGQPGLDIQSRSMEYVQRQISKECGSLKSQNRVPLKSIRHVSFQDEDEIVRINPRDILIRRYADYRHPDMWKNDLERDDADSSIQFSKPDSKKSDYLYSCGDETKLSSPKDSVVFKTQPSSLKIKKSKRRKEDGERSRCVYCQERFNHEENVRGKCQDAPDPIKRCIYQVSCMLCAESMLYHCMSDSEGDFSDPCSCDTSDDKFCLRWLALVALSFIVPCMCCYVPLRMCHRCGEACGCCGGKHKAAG
# Outline: as §1
# [6] = target: T6, SPRED2 1-124 WH1 (domain begin residue: 1, domain end residue: 124), Q7Z698
# T6 chain: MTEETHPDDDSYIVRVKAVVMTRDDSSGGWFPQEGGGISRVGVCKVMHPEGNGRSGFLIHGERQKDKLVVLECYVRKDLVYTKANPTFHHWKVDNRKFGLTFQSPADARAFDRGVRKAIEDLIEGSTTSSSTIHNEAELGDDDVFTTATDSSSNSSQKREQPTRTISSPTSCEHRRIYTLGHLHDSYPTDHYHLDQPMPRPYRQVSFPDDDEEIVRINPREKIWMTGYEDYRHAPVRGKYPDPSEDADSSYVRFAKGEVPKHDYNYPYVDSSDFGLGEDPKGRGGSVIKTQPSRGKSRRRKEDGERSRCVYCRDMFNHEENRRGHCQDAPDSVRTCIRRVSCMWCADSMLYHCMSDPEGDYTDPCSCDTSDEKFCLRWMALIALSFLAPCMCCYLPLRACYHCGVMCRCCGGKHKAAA
# Outline: as §1
# [7] = target: T7, SPRED3 1-117 WH1 (domain begin residue: 1, domain end residue: 117), Q2MJR0
# T7 chain: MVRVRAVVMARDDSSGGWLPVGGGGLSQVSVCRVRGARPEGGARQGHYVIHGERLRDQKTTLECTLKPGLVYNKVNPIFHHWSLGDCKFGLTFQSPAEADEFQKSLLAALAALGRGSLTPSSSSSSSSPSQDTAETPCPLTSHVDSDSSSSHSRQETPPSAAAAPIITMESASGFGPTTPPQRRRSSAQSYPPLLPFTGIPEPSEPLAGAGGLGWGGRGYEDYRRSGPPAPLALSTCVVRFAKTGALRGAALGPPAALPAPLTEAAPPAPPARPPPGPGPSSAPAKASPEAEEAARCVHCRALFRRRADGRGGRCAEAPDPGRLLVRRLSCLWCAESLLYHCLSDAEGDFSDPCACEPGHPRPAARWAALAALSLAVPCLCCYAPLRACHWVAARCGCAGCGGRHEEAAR
# Outline: as §1
binder,measurement,setting,value
DWVLYKEWVPQWPHNF,phage ELISA signal ratio,[1],17.1
LEEHWQWWVDDMMPME,phage ELISA signal ratio,[2],4.84
PKWEFFQDHTQDHHNQ,phage ELISA signal ratio,[2],6.37
EWGIMDSEWWGRYYEM,phage ELISA signal ratio,[2],6.81
QVDQGEYVYGFWWEVL,phage ELISA signal ratio,[2],9.85
HVQWINHSFMMDMPQN,phage ELISA signal ratio,[2],15.5
GPMIGWNQEYIFFSEH,phage ELISA signal ratio,[2],16.2
ESEGSHYWNYFADAIA,phage ELISA signal ratio,[2],18.2
WEGYYQFLVPDTHTSE,phage ELISA signal ratio,[2],18.9
EWNKNLHWFEVFDQEV,phage ELISA signal ratio,[2],20.3
EELWDQWHSWVTEPDE,phage ELISA signal ratio,[3],4.69
GDYMSMLFMQEWGPFN,phage ELISA signal ratio,[3],5.51
YDWFSAVVEDQWEKVS,phage ELISA signal ratio,[3],6.56
MNFMDIWDHMAIPPEQ,phage ELISA signal ratio,[3],7.06
PWDMIWDDPSWAPMLE,phage ELISA signal ratio,[3],7.49
MDLLEQQMWQDYFLWH,phage ELISA signal ratio,[4],3.83
WATVSEWGDWTTVVFN,phage ELISA signal ratio,[5],3.55
SSMWWTDTGDMYLRPE,phage ELISA signal ratio,[6],4.88
NLWPEVEPIMDNWQPS,phage ELISA signal ratio,[6],6.67
AWFEGPFDTSHWQWEA,phage ELISA signal ratio,[6],7.72
TWGWFDTGEAWSTMSM,phage ELISA signal ratio,[6],10
HPIFNDAGGLQGWFSY,phage ELISA signal ratio,[6],11.1
PVQWGDWSYPYDLSGQ,phage ELISA signal ratio,[6],12.6
GYKLWETETSWWFVPA,phage ELISA signal ratio,[6],14
GAGELEWYPIWWDVTH,phage ELISA signal ratio,[6],17.3
GIVPWWHDSGDHWGPL,phage ELISA signal ratio,[6],19.4
WEWKDYEKVVHFQDMK,phage ELISA signal ratio,[7],3.38
LDWDWVQWHFDDAMRW,phage ELISA signal ratio,[7],7.1

# Source: the supplement of paper PMC7724964
